From PubChem
Mtb hypoxia inh: Mtb hypoxia fluorescent reporter inhibition | M. tuberculosis hypoxia-regulated fluorescent reporter, fluorescence | fluorescence inhibition, % (concentration not given with the values) | actives 0.1% (n = 300,000) | AID 1159583; in the data active means fluorescence inhibition mostly above about 23%, no sharp cut-off; inactive means mostly below about 17%
BioA inh: blocks M. tuberculosis BioA enzyme activity | actives 0.096% (n = 360,000) | purified M. tuberculosis BioA enzyme, plate reader | inhibition, % at 9.99 µM; in the data active means inhibition above about 40%; inconclusive means no clear call, values can overlap the other calls
VHR inh abs: inhibitors of human VHR1 phosphatase (DUSP3) | recombinant VHR phosphatase, pNPP absorbance | inhibition, % at 13.3 µM | actives 0.52% (n = 290,000); in the data active means inhibition above about 50%
Target sequence (P51452 whole entry, looked up): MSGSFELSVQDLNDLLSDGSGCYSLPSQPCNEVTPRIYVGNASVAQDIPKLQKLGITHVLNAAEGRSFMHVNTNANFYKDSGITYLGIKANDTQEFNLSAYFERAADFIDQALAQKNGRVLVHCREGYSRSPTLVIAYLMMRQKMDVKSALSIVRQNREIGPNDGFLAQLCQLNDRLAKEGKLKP
3CLpro inhibitor: SARS-CoV 3CLpro protease inhibition; P0C6X7; actives 0.14% (n = 290,000); recombinant SARS-CoV 3CLpro, quenched FRET peptide cleavage; inhibition, % at 6 µM; in the data active means inhibition above about 12%
FadD28 binding: M. tuberculosis FadD28 bisubstrate binding inhibition; inhibition, % at 12.5 µM; actives 0.22% (n = 360,000); FadD28 bisubstrate probe binding, fluorescence polarization; in the data active means inhibition above about 8.5%, passing the limit was not always enough; inconclusive means no clear call, values can overlap the other calls
Of the large screens only hits and unclear results are named; the others gave an inactive call; ! = not active in a repeat. In the library only some 0.7% were active in any assay of this set; here they are far more common.

COc1ccc(C(=O)Nc2nc(C)c3cc4c(cc3n2)OCO4)cc1	Mtb hypoxia inh 38
O=C(Nc1ccccc1)N1CCCc2ccccc21	none
Cc1ccc(-n2nnc3c(=O)n(Cc4cc(C)ccc4C)cnc32)cc1	VHR inh abs 52
Cc1ccc(NC(=O)N2CCCc3ccccc32)cc1C	VHR inh abs 52.8
CC(O)CN=c1cc(-c2ccccc2)oc2ccc(Cl)cc12 (centres undefined)	none
C[C@@H]1CN([C@H](C)CO)C(=O)c2cc(NC(=O)Nc3ccc(C(F)(F)F)cc3)ccc2O[C@@H]1CN(C)S(=O)(=O)c1cccs1	none (no result: Mtb hypoxia inh, VHR inh abs, 3CLpro inhibitor, FadD28 binding)
O=C(O)C1CCCCC1C(=O)Nc1ncc([N+](=O)[O-])s1 (centres undefined)	none (no result: BioA inh, VHR inh abs, 3CLpro inhibitor, FadD28 binding)
O=C1C(=Cc2ccco2)CCC1=Cc1ccco1	FadD28 binding 13 (no result: VHR inh abs, 3CLpro inhibitor)
O=C(O)CCSCC(=O)Nc1c(C(=O)C2CC2)oc2ccccc12	none (no result: Mtb hypoxia inh)
O=C(CCl)N(c1ccc(Cl)cc1)c1c[nH]c2ccccc12	Mtb hypoxia inh 36
COc1ccc(C2C3=C(CC(C)(C)CC3=O)Oc3ncn(Cc4ccccc4)c(=N)c32)cc1 (centres undefined)	VHR inh abs 55.3
Cc1ccc(CNC(=O)c2ccccc2NC(=O)CN2CCN(C)CC2)cc1	VHR inh abs 56.2
CCN(CC)S(=O)(=O)c1ccc(NC(=O)COc2c(OC)cccc2OC)cc1	VHR inh abs 56 (no result: BioA inh)
CCSc1nc(-c2ccccc2)nc(C(Cl)Cl)n1	none (not shown: Mtb hypoxia inh)
CC(C)CN=c1cc(-c2ccccc2)oc2ccc(Cl)cc12	Mtb hypoxia inh 42 (no result: BioA inh)
S=c1[nH]nc(-c2ccc3ccccc3n2)n1-c1cc(Cl)cc(Cl)c1	VHR inh abs 55.4 (no result: BioA inh)
Fc1ccc(-n2c(-c3ccc4ccccc4n3)n[nH]c2=S)cc1	none (no result: Mtb hypoxia inh, BioA inh)
O=C(O)CCC(=O)N1N=C(c2ccccc2)CC1c1ccc(Br)cc1 (centres undefined)	none
Cc1ccc(N/C(N)=N/c2nc(CSc3nnc(N)s3)cc(=O)[nH]2)cc1	VHR inh abs 53
CC(CC(=O)NC(C)C)=NNC(=O)C(c1ccccc1)c1ccccc1	none (no result: BioA inh, VHR inh abs, 3CLpro inhibitor, FadD28 binding)
COc1ccc(S(=O)(=O)N(C)CC2Oc3ccc(NS(C)(=O)=O)cc3C(=O)N(C(C)CO)CC2C)cc1 (centres undefined)	none (no result: BioA inh, VHR inh abs, 3CLpro inhibitor, FadD28 binding)
O=C(Nc1c(C(=O)C2CC2)oc2ccccc12)c1ccc(Cl)cc1	VHR inh abs 51 (no result: Mtb hypoxia inh, BioA inh)
NC(=O)c1cc2c3ccccc3ccn2c1-c1ccccc1	VHR inh abs 64
C/C(=N/OC(=O)c1ccccc1Br)c1ccc(C)cc1	VHR inh abs 52.0 (no result: Mtb hypoxia inh)
COc1ccc(C(=O)NC(=S)NNC(=O)c2cnccn2)cc1	none
O=C(O)c1[nH]c2ccccc2c1C(c1c(F)cccc1Cl)c1c(C(=O)O)[nH]c2ccccc12	FadD28 binding 24
NC(Cc1ccccc1)C(=O)N1CCOCC1 (centres undefined)	none (no result: BioA inh, VHR inh abs, 3CLpro inhibitor, FadD28 binding)
C#CCN(C(=O)c1ccc(OC2CCN(C(=O)CCOC)CC2)cc1)C1CCCCC1	VHR inh abs 52.8
CN(C)C(CNc1ccc(S(C)(=O)=O)cc1[N+](=O)[O-])Cc1ccccc1 (centres undefined)	VHR inh abs 56 (no result: FadD28 binding)
COc1ccc(C=NNC2=NS(=O)(=O)c3ccccc32)cc1	none (no result: BioA inh, VHR inh abs, 3CLpro inhibitor, FadD28 binding)
COc1ccc(C=NNC(=S)Nc2ccccc2)cc1COc1ccc(F)cc1F	none (no result: BioA inh, VHR inh abs, 3CLpro inhibitor, FadD28 binding)
CCOC(=O)c1c(C)oc2c1c(C=NCC1CCCO1)c(O)c1ccccc12 (centres undefined)	VHR inh abs 51 (no result: Mtb hypoxia inh)
Cc1ccccc1OCC(=O)N/N=C/c1ccc([N+](=O)[O-])o1	VHR inh abs 52 (no result: Mtb hypoxia inh, BioA inh)
CCCSc1nc2cc(OC)c(OC)cc2c(=N)n1CCCN1CCOCC1	none (no result: BioA inh)
CCOC(=O)c1c(C)oc2c1c(C=NCc1ccccn1)c(O)c1ccccc12	none (no result: BioA inh)
Cc1ccc(NCc2nnc(SCC(N)=O)n2CC2CCCO2)c(C)c1 (centres undefined)	VHR inh abs 53
COc1ccccc1N1CCN(CC(O)COc2cccc3ccccc23)CC1 (centres undefined)	3CLpro inhibitor 17!
O=C(O)c1[nH]c2ccccc2c1-c1ccccc1	none
Cc1cc(C)c(Nc2cc(S(=O)(=O)O)c(N)c3c2C(=O)c2ccccc2C3=O)c(C)c1	FadD28 binding 64.5 (no result: BioA inh)
COc1ccccc1N1CCN(/N=C/C=C/c2ccccc2[N+](=O)[O-])CC1	VHR inh abs 50 (no result: Mtb hypoxia inh)
Cc1ccsc1C=NNC(=O)C(O)c1ccccc1 (centres undefined)	none (no result: BioA inh, VHR inh abs, 3CLpro inhibitor, FadD28 binding)
CCN(CC)S(=O)(=O)c1ccc(NC(=O)CSc2cccc[n+]2[O-])cc1	VHR inh abs 52 (no result: BioA inh)
C[C@@H]1CN([C@H](C)CO)C(=O)c2cc(NC(=O)Nc3ccc(C(F)(F)F)cc3)ccc2O[C@H]1CN(C)S(=O)(=O)c1cccs1	FadD28 binding 20.9 (no result: Mtb hypoxia inh, VHR inh abs, 3CLpro inhibitor)
CC(=NNC(=O)CN1CCN(S(=O)(=O)c2ccc(C)cc2)CC1)c1ccncc1	none (no result: BioA inh, VHR inh abs, 3CLpro inhibitor, FadD28 binding)
O=c1nc(NN=Cc2ccco2)cn[nH]1	none (no result: BioA inh, VHR inh abs, 3CLpro inhibitor, FadD28 binding)
COCCC(=O)N1CCC(Oc2ccc(C(=O)N3CCCCCC3)cc2)CC1	none
O=C(NN=Cc1cccc2ccccc12)c1cc(C2CC2)[nH]n1	none (no result: BioA inh, VHR inh abs, 3CLpro inhibitor, FadD28 binding)
CNC(=S)NNS(=O)(=O)c1ccc(OC)cc1OC	none
CCC1CN(C(=O)NCc2ccc(C)cc2)c2cc(Cl)ccc2O1 (centres undefined)	none
CC(=NNc1nncc2ccccc12)c1ccc(C(C)(C)C)cc1	none (no result: BioA inh, VHR inh abs, 3CLpro inhibitor, FadD28 binding)
O=C(NN=Cc1ccc(OCC(=O)N2CCCCC2)cc1)c1ccccc1	none (no result: BioA inh, VHR inh abs, 3CLpro inhibitor, FadD28 binding)
CC(/C=C/c1ccccc1)=NNC(=S)NC(C)C	none (no result: BioA inh, VHR inh abs, 3CLpro inhibitor, FadD28 binding)
NC(=S)N=Nc1c(O)cc(O)c2[nH]c(=O)ccc12	FadD28 binding 29.7 (no result: Mtb hypoxia inh, BioA inh, VHR inh abs, 3CLpro inhibitor)
COCCCNC(=S)NN=Cc1ccc2ccccc2c1	none (no result: BioA inh, VHR inh abs, 3CLpro inhibitor, FadD28 binding)
COc1cc(C=NNC(=O)c2cc3ccccc3[nH]2)ccc1O	none (no result: BioA inh, VHR inh abs, 3CLpro inhibitor, FadD28 binding)
O=C(Nc1cccc(Cl)c1)c1cc(N=Nc2ccc([N+](=O)[O-])cc2Cl)ccc1O	Mtb hypoxia inh 70.1
CCC1CN(C(=O)NCc2ccc(F)cc2)c2cc(Cl)ccc2O1 (centres undefined)	VHR inh abs 57.3
O=C(NC1CCCCC1)c1sc(=S)n2c1[nH]c(=O)c1ccccc12	none
Cc1ccc(NC(=S)N(C)Cc2cn(C)c3ccccc23)cc1	FadD28 binding 16.5
CC1(C)C(O)CC[C@@]2(C)C1CC[C@]1(C)C2C(=O)C=C2C3C[C@@](C)(C(=O)O)CC[C@]3(C)CC[C@]21C (some centres undefined)	none (no result: BioA inh, VHR inh abs, 3CLpro inhibitor, FadD28 binding)
Cc1ccc(OCC(=O)Nc2cc(C)on2)c([N+](=O)[O-])n1	none
CCN(C(=O)CN1C(=O)S/C(=C\c2cccc(OC)c2)C1=O)C1CCS(=O)(=O)C1 (centres undefined)	VHR inh abs 52
Cc1ccc(N/C(N)=N/c2nc(CSc3ccc(C)cc3)cc(=O)[nH]2)cc1	none
CC1CCN(c2nc3ccccn3c(=O)c2C=O)CC1	Mtb hypoxia inh 45 (no result: BioA inh)
COc1cc(C(=O)NN=Cc2ccccc2)c([N+](=O)[O-])c(OC)c1OC	none (no result: BioA inh, VHR inh abs, 3CLpro inhibitor, FadD28 binding)
